Among the test systems are TNNI3K; TRKB; TRPM6; TSSK1B; TSSK3; TTK; TXK; TYRO3; ULK1; ULK2; ULK3; VRK2; WEE1; WEE2.
Common to all, as to details: concentration: 1 μM, replicates: in singlicate; n = 1
The subject of a further experiment is T1, TRKA.
T1 construct: gene NTRK1

A further experiment has as its system T2, TRKC.
T2 construct: gene NTRK3

For experiment [1], the system named is TYK2(JH1domain-catalytic).
The subject of experiment [2] is TYK2(JH2domain-pseudokinase).
Another experiment concerns T3, VEGFR2.
T3 construct: gene KDR

The next experiment relates to T4, VPS34.
T4 construct: gene PIK3C3

The source of these data is PMC5540273 (PLoS ONE, 2017).
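Note: KINOMEscan kinase panel screen.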

Regarding `CN(C)CCOc1ccc(-c2cc(-c3ccc(Cl)c(O)c3)c(-c3ccncc3)[nH]2)cc1.Cl.Cl` [SB-684387], the “%Inh” value came out at 60% in the experiment with TNNI3K; 9% in the experiment with TRKA; 21% in the experiment with TRKB; 36% in the experiment with TRKC; 36% in the experiment with TRPM6; 0% in the experiment on TSSK1B. The “%Inh” value stood at 15% in the experiment on TSSK3; 0% with TTK; 56% in the experiment on TXK; 8% in experiment [1]; 18% in experiment [2]; 6% with TYRO3. Moreover, the “%Inh” value in the experiment with ULK1 amounted to 6%; in the experiment with ULK2, 8%; with ULK3, 14%; in the experiment with VEGFR2 it was 21%; in the experiment on VPS34, 16%; with VRK2, 45%. In addition, the “%Inh” value in the experiment on WEE1 stood at 7%; with WEE2, 0%.

Turning to `Fc1cc(Cl)ccc1Nc1ccnc2cc(-c3ccc(CN4CCOCC4)o3)ccc12` [GW560109], the “%Inh” value in the experiment with TNNI3K was 7%; with TRKA, 42%; in the experiment on TRKB, 41%; with TRKC it was 35%; in the experiment with TRPM6 it was 35%; in the experiment with TSSK1B it was 21%. The “%Inh” value was found to be 3% in the experiment with TSSK3; 21% in the experiment on TTK; 86% in the experiment with TXK; 18% in experiment [1]; 29% in experiment [2]; 83% in the experiment on TYRO3. Further, the “%Inh” value is listed as 15% in the experiment with ULK1; 8% in the experiment with ULK2; 34% in the experiment with ULK3; 82% with VEGFR2; 0% in the experiment on VPS34; 27% with VRK2. For the same compound, the “%Inh” value with WEE1 and in the experiment with WEE2 was 0% in each case.

With `O=C(O)C(F)(F)F.O=c1[nH]ccc2nc(N[C@@H]3CCNC3)nc(Nc3cc(Cl)cc(Cl)c3)c12` [GSK2188764], the “%Inh” value with TNNI3K turned out to be 39%; in the experiment on TRKA it was 100%; in the experiment with TRKB, 76%; in the experiment with TRKC it was 62%; in the experiment with TRPM6, 37%; with TSSK1B it was 75%. Besides, the “%Inh” value came out at 85% with TSSK3; 87% in the experiment on TTK; 0% in the experiment on TXK; 80% in [1]; 28% in [2]; 0% in the experiment on TYRO3. The “%Inh” value in the experiment with ULK1 was determined as 99.8%; in the experiment on ULK2 it was 99.9%; in the experiment with ULK3, 97.4%; in the experiment with VEGFR2 it was 15%; in the experiment on VPS34, 78%; in the experiment on VRK2, 94%. The “%Inh” value in the experiment on WEE1 and in the experiment on WEE2 was 0% each time.

For `CC(C)c1nc(-c2cccc(NS(=O)(=O)c3c(F)cccc3F)c2)c(-c2ccnc(Nc3ccc(N4CCOCC4)nc3)n2)s1.Cl` [GSK1723980], the “%Inh” value was found to be 52% in the experiment on TNNI3K; 61% in the experiment on TRKA; 0% with TRKB; 14% in the experiment with TRKC; 27% with TRPM6; 0% in the experiment on TSSK1B. In addition, the “%Inh” value in the experiment with TSSK3 was 19%; in the experiment on TTK it was 61%; in the experiment on TXK, 92.7%; in experiment [1], 45%; in experiment [2], 60%; with TYRO3, 72%. For the same compound, the “%Inh” value was found to be 22% in the experiment on ULK1; 13% in the experiment on ULK2; 93.5% in the experiment with ULK3; 91% in the experiment with VEGFR2; 0% in the experiment on VPS34; 0% in the experiment with VRK2. For the same compound, the “%Inh” value is recorded as 18% in the experiment on WEE1 and 0% in the experiment on WEE2.

Turning to `Nc1ncnc2scc(-c3ccc(NC(=O)Cc4cc(F)ccc4F)cc3)c12.O=C(O)C(F)(F)F` [SB-731254-M], the “%Inh” value with TNNI3K is 0%; in the experiment on TRKA it was 62%; in the experiment on TRKB, 72%; in the experiment with TRKC, 71%; in the experiment with TRPM6, 31%; in the experiment with TSSK1B it was 0%. Moreover, the “%Inh” value was 0% with TSSK3; 0% in the experiment with TTK; 8% in the experiment with TXK; 2% in [1]; 0% in [2]; 0% in the experiment on TYRO3. Besides, the “%Inh” value stood at 11% in the experiment with ULK1; 1% in the experiment with ULK2; 34% in the experiment with ULK3; 80% with VEGFR2; 0% with VPS34; 0% in the experiment on VRK2. The “%Inh” value in the experiment with WEE1 and with WEE2 was 0% each time.

Regarding `COc1cc(Nc2nccc(N3CCC(NS(=O)(=O)c4ccc(NC(C)=O)cc4)CC3)n2)cc(OC)c1OC` [GSK1379825], the “%Inh” value in the experiment with TNNI3K came to 40%; in the experiment on TRKA, 100%; in the experiment with TRKB it was 27%; in the experiment on TRKC, 15%; with TRPM6 it was 0%; in the experiment on TSSK1B, 12%. Further, the “%Inh” value in the experiment on TSSK3 worked out at 25%; in the experiment on TTK it was 1%; with TXK it was 51%; in [1] it was 75%; in experiment [2], 84%; in the experiment with TYRO3, 76%. Besides, the “%Inh” value in the experiment with ULK1 is 21%; with ULK2 it was 11%; with ULK3, 97.4%; in the experiment with VEGFR2 it was 0%; in the experiment on VPS34 it was 34%; in the experiment on VRK2 it was 0%. Besides, the “%Inh” value in the experiment with WEE1 is 75%; with WEE2, 0%.

For the compound `CCn1c(-c2nonc2N)nc2c(-c3ccccc3)ncc(OCCCN)c21.O=C(O)C(F)(F)F.O=C(O)C(F)(F)F` [GSK260205], the “%Inh” value is 16% in the experiment with TNNI3K; 0% in the experiment on TRKA; 23% with TRKB; 26% in the experiment with TRKC; 19% in the experiment on TRPM6; 11% in the experiment on TSSK1B. For the same compound, the “%Inh” value is reported as 24% with TSSK3; 0% in the experiment with TTK; 0% in the experiment with TXK; 88% in experiment [1]; 95.2% in [2]; 0% with TYRO3. In addition, the “%Inh” value with ULK1 is reported as 9%; with ULK2 it was 0%; in the experiment with ULK3, 4%; in the experiment with VEGFR2, 21%; in the experiment with VPS34, 0%; in the experiment with VRK2, 28%. Moreover, the “%Inh” value came to 2% in the experiment with WEE1 and 8% in the experiment on WEE2.

For the compound `CCOc1nccc(-c2c(-c3ccc(F)cc3)ncn2C2CCNCC2)n1` [SB-249175], the “%Inh” value in the experiment on TNNI3K amounted to 4%; with TRKA it was 47%; with TRKB, 21%; in the experiment with TRKC it was 18%; in the experiment on TRPM6, 18%; in the experiment with TSSK1B, 0%. The “%Inh” value with TSSK3 is 34%; with TTK, 0%; with TXK, 10%; in experiment [1] it was 45%; in experiment [2], 36%; with TYRO3 it was 15%. In addition, the “%Inh” value with ULK1 worked out at 28%; in the experiment on ULK2 it was 34%; in the experiment on ULK3 it was 26%; with VEGFR2 it was 13%; in the experiment on VPS34 it was 24%; with VRK2, 51%. Further, the “%Inh” value is given as 0% in the experiment with WEE1 and 18% with WEE2.

Take `Cn1cc(-c2cnc(N)c3c(-c4ccc5c(c4)CCN5C(=O)Cc4ccccc4)csc23)cn1` [GSK2593074]: the “%Inh” value in the experiment on TNNI3K was determined as 0%; in the experiment on TRKA, 79%; in the experiment with TRKB, 80%; in the experiment with TRKC, 66%; in the experiment on TRPM6, 15%; in the experiment on TSSK1B, 0%. Further, the “%Inh” value with TSSK3 is given as 0%; in the experiment on TTK it was 7%; with TXK, 9%; in experiment [1] it was 0%; in experiment [2], 0%; in the experiment with TYRO3 it was 63%. Moreover, the “%Inh” value came out at 0% with ULK1; 0% with ULK2; 0% in the experiment on ULK3; 65% with VEGFR2; 0% in the experiment with VPS34; 0% in the experiment with VRK2. The “%Inh” value in the experiment on WEE1 was found to be 3%; in the experiment with WEE2, 5%.

With `CN1CCN(Cc2ccc(NC(=O)Nc3ccc(N(C)c4ccnc(Nc5ccc(CS(C)(=O)=O)cc5)n4)cc3)cc2)CC1.Cl` [GW827654], the “%Inh” value was found to be 46% in the experiment with TNNI3K; 91.4% with TRKA; 92% in the experiment on TRKB; 92.5% in the experiment on TRKC; 0% in the experiment on TRPM6; 0% in the experiment with TSSK1B. Also, the “%Inh” value in the experiment on TSSK3 is on record as 47%; in the experiment with TTK it was 28%; in the experiment on TXK it was 85%; in [1] it was 97.9%; in experiment [2] it was 87%; in the experiment on TYRO3, 35%. The “%Inh” value with ULK1 worked out at 0%; with ULK2, 51%; with ULK3, 95.9%; with VEGFR2, 99.9%; with VPS34, 42%; in the experiment with VRK2 it was 65%. Also, the “%Inh” value with WEE1 came to 0%; in the experiment with WEE2, 27%.
